Compounds without any hit were thinned out: in the full panel of roughly 79,000, 15% have a hit. Unmarked numbers belong to inactive results. Active and inactive are the calls of the source. Cut-off read from the data, not from the text of the source: active = growth inhibition above about 70%; inactive = the rest.
assay: NCI Yeast Anticancer Drug Screen. Data for the cln2 rad14 strain (AID 165);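 note: 0% = growth equal to vehicle treated cultures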; settings: S. cerevisiae cln2 rad14 strain, at 50.0 µM, active compounds read high
In short: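 The screen exposed genetically defined yeast (cln2 rad14) to test compounds and scored growth inhibition relative to vehicle-treated controls.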

Compared with N#Cc1nc(CC(=O)c2ccncc2)c(CC(=O)c2ccncc2)nc1C#N, CC1(C)OC(=C(C#N)C#N)C(C#N)=C1/C=C/c1ccncc1 is higher in growth inhibition: 13.5% for the first, 18.2% for the second.

Going from COc1cnc(NS(=O)(=O)c2ccc(N)cc2)nc1 to Cc1ccc(S(=O)(=O)NNC(=O)c2cc(C(=O)NNS(=O)(=O)c3ccc(C)cc3)c(C)nc2C)cc1, the growth inhibition rises from 10.2% to 21.8%.

Going from CC(=O)NNC(=S)N/C=C(\C#N)C(=O)c1ccc2ccccc2c1 to Cc1ccc(C(=O)C2CC2c2ccccc2)cc1 (centres undefined), the growth inhibition falls from -1.1% to -38%.

First: Cc1cc(C)c(C#[N+][O-])c(C)c1C#[N+][O-]
Second: CC(=O)c1cc(C)c(O)c(C)c1
The growth inhibition of the first is higher: 13.7% for the first, -4.05% for the second.

Going from CN1CCc2[nH]nc(-c3n[nH]c4c3CN(C)CC4)c2C1 to Cc1cccc(N2CCN(c3ccc4nonc4c3[N+](=O)[O-])CC2)c1, the growth inhibition falls from -0.05% to -13%.

Going from O=c1c(-c2ccccc2)c2oc(c1-c1ccccc1)CS(=O)(=O)CCC2 to CC(=O)Nc1ccc(/C=C2\N=C(c3ccccc3)OC2=O)cc1, the growth inhibition falls from 12.3% to -49%.

First: CCOC(=O)C1CSCN1C(C)=O (centres undefined)
Second: CCOC(=O)c1cc(C)nc(Cl)c1[N+](=O)[O-]
The growth inhibition of the first is lower: -34.5% for the first, 0.65% for the second.

Going from O=C1CC2CCCCC2=C1O (centres undefined) to C=C(Br)CN(C(C)=O)C1CCCCC1, the growth inhibition rises from 17.9% to 18.6%.

First: CN1C(=O)OC2C3NC(=O)OC3C(O)C(O)C21 (centres undefined)
Second: COC(=O)CNC(=O)Nc1cc(N2C(=O)ON3C2C(C)(C)N(O)C3(C)C)ccc1C (centres undefined)
The growth inhibition of the first is lower: -1.15% for the first, 20.6% for the second.

Going from COc1ccc2nc3cc(Cl)ccc3c(NCCC3CCCN4CCCCC34)c2c1 (centres undefined) to O=c1ccnc2c1ccc1[nH]cccc12, the growth inhibition falls from 21.6% to 1%.

First: Cc1ccc([N+](=O)[O-])cc1N=C=O
Second: COc1cc([N+](=O)[O-])c(OC)cc1N
The growth inhibition of the first is lower: -34% for the first, -27.4% for the second.

Going from CCN(CC)CCCCCCCNc1nccc2ccccc12 to COc1ccccc1CNCCCCCNCCCCCCCCCCNCCCCCNCc1ccccc1OC, the growth inhibition rises from -23.3% to -9.1%.

Going from O=C(O)CCSC1=NCCN1 to CCN(CC)C(=O)C1CCNCC1, the growth inhibition falls from 16.6% to -27.2%.

Going from O=C(O)C1[N-]CCNC1C(=O)O.[O]=[V][OH] (centres undefined) to O=C(O)CC(NC(=O)CP(=O)(O)O)C(=O)O (centres undefined), the growth inhibition rises from -16.9% to 2%.

Compared with CC(O)(c1ccc(OCCC[N+](C)(C)C)cc1)C(C)(O)c1ccc(OCCC[N+](C)(C)C)cc1 (centres undefined), CCOC(=O)CCOc1ccccc1 is lower in growth inhibition: 12.9% for the first, 3.8% for the second.

Compared with Cc1nc(N(CCO)CCO)c2sc(=S)n(-c3ccccc3)c2n1, Cn1c(=O)c2[nH]c(CCNC(=O)c3ccccc3)nc2n(C)c1=O is lower in growth inhibition: -13.7% for the first, -38.5% for the second.

Compared with OC1c2ccccc2-c2ccc(N(Cc3ccccc3)Cc3ccccc3)cc21 (centres undefined), C#CC1(NC(=O)c2ccccc2C(=O)Nc2cccc(C(F)(F)F)c2)CCCCC1 is lower in growth inhibition: 30.8% for the first, 11.3% for the second.

First: CCCCCCCCCCCCC(F)C(=O)OCC1OC(n2cc(C)c(=O)[nH]c2=O)CC1N=[N+]=[N-] (centres undefined)
Second: CC1CCCCN1CCCO (centres undefined)
The growth inhibition of the first is lower: -14.8% for the first, 3.05% for the second.

First: CCc1ccc(OC(C)=O)cc1
Second: Cc1cccc(C(=O)N(C)C)c1
The growth inhibition of the first is lower: -21.7% for the first, -17.8% for the second.

For CCCc1c(O)c(=O)c2c(OC)cc(OC)c3c4c(OC)cc(OC)c5c(=O)c(O)c(CCC)c(c1c23)c54, the growth inhibition was 84.5% (active).

From PubChem BioAssay (NCI)
